Drawing on PubChem BioAssay (Tox21), this text covers Potency for eight molecules.

Unmarked numbers belong to inactive results. Results filed as inconclusive are left out. Active and inactive are the calls of the source. Unless noted, calls follow the shape of the full dose curve.

The nature of assay [1]: Nuclear factor erythroid 2-related factor 2/antioxidant responsive element (Nrf2/ARE) small molecule agonists: qHTS cell viability counter screen in human keratinocytes (AID 1919968; active = well fitted curve in the direction sought with a large enough effect in the repeat runs; an effect the other way counts as inactive or inconclusive; also: nearly all actives have a fitted effect of over 55% in size). The method, boiled down: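 Seed 1,500 KeratinoSens cells per well, then incubate 5 h at 37 C/5% CO2. Add compounds in DMSO and incubate 23 h. Add CellTiter-Fluor, wait 1 h and read fluorescence.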
(In general: Quantitative high-throughput screening tests each substance at several concentrations.)

Assay [2] in a line: Nuclear factor erythroid 2-related factor 2/antioxidant responsive element (Nrf2/ARE) small molecule agonists: luciferase reporter gene qHTS assay in human keratinocytes (AID 1919969). Also: nearly all actives have a fitted effect of over 35% in size. Also: potency is read from the fitted curve at half-maximal effect. Background: In a reporter assay the amount or activity of a reporter protein is the signal.
Assay [3] addresses Gonadotropin-releasing hormone receptor (Homo sapiens) (UniProt P30968). Kind of assay: Human gonadotropin-releasing hormone receptor (GnRHR) small molecule agonists, calcium flux assay in GnRHR-HEK293 cells (AID 1920063). Also: nearly all actives have a fitted effect of over 35% in size. A digest of the protocol: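 Cells: HEK293 stably expressing human GnRHR. Steps: overnight (18 h) culture, 1 h calcium dye loading at 37 C, compound addition, kinetic fluorescence read at 480/540 nm. Each compound tested at 15 concentrations in triplicate.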
In general terms: A change in cytosolic calcium serves as a functional read-out for many receptors and channels.

In assay [4] the target is KiSS-1 receptor (Homo sapiens) (UniProt Q969F8). Nature of the assay: Human kisspeptin (KISS1R) small molecule agonists, calcium flux assay in KISS1R-HEK293 cells (AID 1920064; active = well fitted curve in the direction sought with a large enough effect in the repeat runs; an effect the other way counts as inactive or inconclusive). A digest of the protocol:
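Cells plated and incubated 18 h; dye added, 1 h at 37 C; compounds in DMSO pinned in; signal read at 480/540 nm every second for 3 min. Each compound tested at 15 concentrations in triplicate.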

Assay [5] is described as follows: G protein-coupled receptor (GPCR) small molecule agonists, calcium flux assay: HEK293 wild type cell line counter screen (AID 1920065). A digest of the protocol:
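Counter-screen of the Tox21 10K library for non-specific calcium release: dye-loaded cells received compounds in DMSO and were monitored by kinetic fluorescence (480/540 nm, 3 min). Fifteen concentrations, run in triplicate.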

Assay [6] is described as follows: p53 small molecule agonists, cell-based qHTS assay with human liver microsomes: qHTS cell viability counter screen (AID 1963579). Also: nearly all actives have a fitted effect of over 45% in size. The method, boiled down: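 Metabolic activation used human liver microsomes and NADPH, both 0.5 mg/mL final, over 16 hours at 37 C on p53RE-bla cells (4,000/well). Cytotoxicity measured by CellTiter-Glo luminescence, 30 min at room temperature.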

The nature of assay [7]: p53 small molecule agonists, cell-based qHTS assay with rat liver microsomes: qHTS cell viability counter screen (AID 1963580). Also: nearly all actives have a fitted effect of over 45% in size. The method, boiled down:
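Intracellular ATP, by CellTiter-Glo luminescence, defines viability. HCT-116 p53RE-bla cells, 4,000 per well, were compound-treated in the presence of rat liver microsomes and NADPH for 16 h at 37 C.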

Assay [8] can be described thus: p53 small molecule agonists, cell-based qHTS assay: qHTS cell viability counter screen (AID 1963581). Also: nearly all actives have a fitted effect of over 45% in size. The method, boiled down: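 Cells: HCT-116 with p53 response element-driven beta-lactamase. Treatment: 16 h, 37 C, compounds in DMSO. Read: CellTiter-Glo luminescence after 30 min RT.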
Assay [9] concerns the target 5-hydroxytryptamine receptor 2A (Homo sapiens) (UniProt P28223). Nature of the assay: 5-hydroxytryptamine receptor 2A (HTR2A) small molecule antagonists, cell-based qHTS assay (AID 1963586). Also: nearly all actives have a fitted effect of over 45% in size. The method, boiled down: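 Antagonist-mode intracellular calcium assay: DOI (4 nM) added after 5 min compound pre-incubation at room temperature to dye-loaded HTR2A-CHO cells. Fluorescence followed for 3 min, sampled every second.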

The target is the same in assay [10]. Kind of assay: 5-hydroxytryptamine receptor 2A (HTR2A) small molecule agonists, cell-based qHTS assay (AID 1963587). Also: nearly all actives have a fitted effect of over 30% in size. A digest of the protocol: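 Kinetic calcium-flux fluorescence (2 min, 1 sec intervals) after compound addition in agonist mode. HTR2A-CHO cells were cultured 18 h, then dye-loaded 1 h at 37 C.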
For assay [11], the target named is Muscarinic acetylcholine receptor M1 (Homo sapiens) (UniProt P11229). Kind of assay: Cholinergic receptor muscarinic 1 (CHRM1) small molecule antagonists, cell-based qHTS assay (AID 1963588). Also: nearly all actives have a fitted effect of over 40% in size. A digest of the protocol:
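CHRM1-CHO calcium-flux assay, antagonist mode. Cells were seeded 18 h, dye-loaded 1 h at 37 C and given compound for 5 min at RT, then acetylcholine was added at 50nM. FDSS fluorescence was read 3 min; 15 concentrations, three runs.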

The target is the same in assay [12]. Nature of the assay: Cholinergic receptor muscarinic 1 (CHRM1) small molecule agonists, cell-based qHTS assay (AID 1963589). Also: nearly all actives have a fitted effect of over 35% in size. A digest of the protocol:
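Agonist-mode qHTS in CHO cells stably carrying human muscarinic M1. Intracellular calcium is tracked by fluorescence every second after compound transfer; each compound runs at 15 concentrations in three independent runs.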

Assay [13] is described as follows: cAMP Responsive Elements (CRE) small molecule agonists, cell-based qHTS assay (AID 1963590). The method, boiled down: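 Agonist mode qHTS in CRE-bla HEK 293T cells: compounds dosed from DMSO for 3 h at 37 C/5% CO2, followed by LiveBLAzer B/G FRET substrate for 2 h at room temperature.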
For assay [14], the target named is Beta-2 adrenergic receptor (Homo sapiens) (UniProt P07550). Nature of the assay: Adrenergic beta2 receptor (ADRB2) small molecule antagonists, cell-based qHTS assay (AID 1963592). Also: series mostly up to about 92 µM; nearly all actives have a fitted effect of over 50% in size. A digest of the protocol: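 Cells (CHO, stable ADRB2 overexpression) incubated 18-20hr at 37C; compounds added from DMSO; agonist mix (1nM isoproterenol, 100uM IBMX, 25uM Ro-20-1724) added; 0.5hr RT; d2-cAMP and anti-cAMP-cryptate added; 1hr RT; 665/615 nm read.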
Chain of Beta-2 adrenergic receptor (Homo sapiens) (P07550 whole entry, looked up): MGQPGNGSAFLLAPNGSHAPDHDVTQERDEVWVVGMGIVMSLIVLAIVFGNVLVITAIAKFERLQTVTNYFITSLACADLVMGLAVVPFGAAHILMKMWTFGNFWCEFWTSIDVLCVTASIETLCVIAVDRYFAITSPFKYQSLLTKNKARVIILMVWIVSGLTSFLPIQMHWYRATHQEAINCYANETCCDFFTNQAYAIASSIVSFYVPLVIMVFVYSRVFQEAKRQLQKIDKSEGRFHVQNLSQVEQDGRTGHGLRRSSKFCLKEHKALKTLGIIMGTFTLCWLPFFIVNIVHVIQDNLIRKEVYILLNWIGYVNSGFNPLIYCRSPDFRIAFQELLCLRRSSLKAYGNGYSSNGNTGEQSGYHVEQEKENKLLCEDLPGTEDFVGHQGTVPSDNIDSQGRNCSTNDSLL

Assay [15] shares this target. Kind of assay: Adrenergic beta2 receptor (ADRB2) small molecule agonists, cell-based qHTS assay (AID 1963593).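 Also: CHO cells stably overexpressing human ADRB2.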 The method, boiled down: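 CHO cells stably over-expressing ADRB2 were plated overnight at 37C, then dosed with compounds plus a stimulation mix containing 100uM IBMX and 25uM Ro-20-1724 for 0.5hr at room temperature. cAMP was measured by HTRF competition, 1hr.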

Assay [16] addresses D(2) dopamine receptor (Homo sapiens) (UniProt P14416). Kind of assay: Dopamine D2 receptor (DRD2) small molecule agonists, cell-based qHTS assay (AID 1963594). Also: nearly all actives have a fitted effect of over 35% in size. Also: potency is read from the fitted curve at half-maximal effect. The method, boiled down: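 cAMP accumulation in DRD2-HEK293 cells measured by HTRF after 1 h detection; compounds added 10 min before NKH477 (200nM […]) forskolin-analogue stimulation, 30 min at room temperature, with Ro20-1724 present at 0.1 mM final.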

Assay [17] has the same target. Nature of the assay: Dopamine D2 receptor (DRD2) small molecule antagonists, cell-based qHTS assay (AID 1963595; active = well fitted inhibition curve with a large enough effect in the signal ratio in the repeat runs, with a control signal flat; the % refers to the signal ratio). The method, boiled down:
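Stable D2 receptor HEK293 line, 24 h after seeding. Compound preincubated 10 min, then quinpirole (12 nM) with forskolin analogue NKH477 (200 nM), 30 min, room temperature. Detection by time-resolved FRET of cAMP.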

Assay [18] is described as follows: cAMP Responsive Elements (CRE) small molecule antagonists, cell-based qHTS assay (AID 1963591; active = well fitted inhibition curve with a large enough effect in the signal ratio in the repeat runs, not every such curve was filed as active; the % refers to the signal ratio). A digest of the protocol: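 Antagonist mode: test compounds are co-incubated with the adenylyl cyclase activator NKH477 (0.25 uM final) on CRE-bla HEK293T cells for 3 h at 37 °C, followed by LiveBLAzer substrate loading.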

Chain of Muscarinic acetylcholine receptor M1 (Homo sapiens) (P11229 whole entry, looked up): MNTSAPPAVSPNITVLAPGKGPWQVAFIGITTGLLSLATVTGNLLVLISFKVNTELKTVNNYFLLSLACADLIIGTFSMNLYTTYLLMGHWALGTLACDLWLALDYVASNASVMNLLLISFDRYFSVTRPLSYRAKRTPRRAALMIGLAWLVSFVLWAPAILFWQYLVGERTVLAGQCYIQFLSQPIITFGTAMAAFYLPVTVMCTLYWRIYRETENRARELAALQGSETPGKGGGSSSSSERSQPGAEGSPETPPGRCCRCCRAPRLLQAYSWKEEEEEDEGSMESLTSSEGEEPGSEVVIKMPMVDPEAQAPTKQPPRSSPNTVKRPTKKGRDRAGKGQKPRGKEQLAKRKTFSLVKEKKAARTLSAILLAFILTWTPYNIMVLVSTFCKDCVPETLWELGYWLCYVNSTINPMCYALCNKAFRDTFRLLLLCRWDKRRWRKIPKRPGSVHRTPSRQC
Chain of 5-hydroxytryptamine receptor 2A (Homo sapiens) (P28223 whole entry, looked up): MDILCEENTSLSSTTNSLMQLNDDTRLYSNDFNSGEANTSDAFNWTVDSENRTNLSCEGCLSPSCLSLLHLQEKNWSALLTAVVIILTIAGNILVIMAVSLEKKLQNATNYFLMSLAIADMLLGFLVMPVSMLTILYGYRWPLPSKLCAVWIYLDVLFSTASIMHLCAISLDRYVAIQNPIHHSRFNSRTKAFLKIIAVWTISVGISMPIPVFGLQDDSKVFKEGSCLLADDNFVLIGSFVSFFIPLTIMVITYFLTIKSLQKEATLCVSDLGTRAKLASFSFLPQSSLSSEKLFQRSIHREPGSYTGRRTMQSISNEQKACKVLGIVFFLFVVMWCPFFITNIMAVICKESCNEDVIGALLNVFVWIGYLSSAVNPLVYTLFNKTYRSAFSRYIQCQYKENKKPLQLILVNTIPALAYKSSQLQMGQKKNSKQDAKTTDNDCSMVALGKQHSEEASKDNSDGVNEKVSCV
Chain of Gonadotropin-releasing hormone receptor (Homo sapiens) (P30968 whole entry, looked up): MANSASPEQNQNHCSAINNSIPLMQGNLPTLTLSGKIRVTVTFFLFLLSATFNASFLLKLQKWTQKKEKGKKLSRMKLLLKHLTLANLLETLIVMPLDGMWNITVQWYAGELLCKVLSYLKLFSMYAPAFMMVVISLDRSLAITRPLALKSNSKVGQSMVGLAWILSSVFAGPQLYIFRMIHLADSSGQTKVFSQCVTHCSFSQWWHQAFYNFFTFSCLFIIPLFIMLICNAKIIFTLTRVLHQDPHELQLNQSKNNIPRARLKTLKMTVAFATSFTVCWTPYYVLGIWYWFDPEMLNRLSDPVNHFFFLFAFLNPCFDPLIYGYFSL
Chain of KiSS-1 receptor (Homo sapiens) (Q969F8 whole entry, looked up): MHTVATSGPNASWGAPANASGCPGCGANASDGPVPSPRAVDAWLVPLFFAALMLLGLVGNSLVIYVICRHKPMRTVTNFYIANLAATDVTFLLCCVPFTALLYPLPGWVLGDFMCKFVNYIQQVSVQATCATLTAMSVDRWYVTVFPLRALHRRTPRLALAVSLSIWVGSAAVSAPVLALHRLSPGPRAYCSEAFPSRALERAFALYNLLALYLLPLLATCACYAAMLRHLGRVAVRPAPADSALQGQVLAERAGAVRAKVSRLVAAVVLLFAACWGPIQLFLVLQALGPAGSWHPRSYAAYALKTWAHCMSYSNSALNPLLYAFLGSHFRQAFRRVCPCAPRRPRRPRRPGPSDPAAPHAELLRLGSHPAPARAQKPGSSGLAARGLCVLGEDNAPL
Chain of D(2) dopamine receptor (Homo sapiens) (P14416 whole entry, looked up): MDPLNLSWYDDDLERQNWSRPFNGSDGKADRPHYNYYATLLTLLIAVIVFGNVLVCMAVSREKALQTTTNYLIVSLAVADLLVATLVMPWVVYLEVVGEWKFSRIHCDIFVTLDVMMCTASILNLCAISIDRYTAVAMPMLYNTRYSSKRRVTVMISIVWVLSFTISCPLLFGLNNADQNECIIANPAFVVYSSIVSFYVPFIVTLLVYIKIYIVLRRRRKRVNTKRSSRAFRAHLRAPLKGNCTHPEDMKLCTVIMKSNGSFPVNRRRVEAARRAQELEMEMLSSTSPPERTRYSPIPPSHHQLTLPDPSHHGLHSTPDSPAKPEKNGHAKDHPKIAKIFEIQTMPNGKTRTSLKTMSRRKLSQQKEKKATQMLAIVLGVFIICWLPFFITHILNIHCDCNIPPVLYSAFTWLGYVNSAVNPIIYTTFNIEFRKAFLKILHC

As for `ClSC(Cl)(Cl)Cl`, the Potency result in [1], in assay [2], in assay [3], in assay [4], in [5] and in assay [6] was “inactive” in each case. For the same molecule, the Potency entry in assay [7], in assay [8], in assay [9], in assay [10], in [11] and in assay [12] was “inactive” each time. The Potency entry in assay [13], in assay [14], in assay [15], in assay [16] and in assay [17] was “inactive” each time.

In the case of `CC(C)=CC1C(C(=O)OC(C#N)c2cccc(Oc3ccccc3)c2)C1(C)C` (stereo unspecified), the Potency entry in assay [1], in assay [2], in assay [3], in [4], in assay [5] and in assay [6] was “inactive” throughout. Also, the Potency result in [7], in [8], in [9], in assay [10], in [11] and in assay [12] was “inactive” each time. Moreover, the Potency entry in [13], in [18], in assay [14], in assay [16] and in assay [17] was “inactive” each time.

`CCC1(c2ccccc2)C(=O)N(COC)C(=O)N(COC)C1=O`: the Potency result in assay [1], in assay [2], in [3], in assay [4], in [5] and in assay [6] was “inactive” each time. Besides, the Potency result in assay [7], in [8], in assay [9], in assay [10], in assay [11] and in assay [12] was “inactive” throughout. Besides, the Potency result in assay [13], in assay [18] and in assay [15] was “inactive” throughout. In addition, the Potency in [16] was 10.6 µM (active).

Turning to `O=C(CBr)c1ccccc1`, the Potency entry in [1], in [3], in assay [4], in [5], in [6] and in [7] was “inactive” in each case. Further, the Potency entry in [8], in [9], in assay [10], in [11], in assay [12] and in assay [13] was “inactive” throughout. For the same molecule, the Potency entry in [14], in assay [16] and in [17] was “inactive” throughout. Moreover, in assay [2], the Potency was 69 µM (active).

In the case of `CCC1(CC)C(=O)N=C(O)NC1=O`, the Potency result in [1], in assay [2], in assay [3], in assay [4], in assay [5] and in assay [6] was “inactive” in each case. Further, the Potency entry in assay [7], in [8], in [9], in [10], in [11] and in assay [12] was “inactive” throughout. Also, the Potency entry in [13], in assay [18], in assay [15], in [16] and in [17] was “inactive” in each case.

On to `CCOC1Oc2ccc(OS(C)(=O)=O)cc2C1(C)C` (stereo unspecified), for which the Potency result in assay [1], in [2], in [3], in [4], in assay [5] and in [6] was “inactive” each time. Also, the Potency result in assay [7], in assay [8], in assay [9], in [10], in assay [11] and in assay [12] was “inactive” throughout. Also, the Potency entry in [13], in assay [18], in assay [14], in assay [15], in assay [16] and in assay [17] was “inactive” in each case.

Turning to `COP(=S)(NC(C)C)Oc1ccc(C)cc1[N+](=O)[O-]` (stereo unspecified), the Potency entry in [1], in [2], in assay [3], in [4], in assay [5] and in assay [6] was “inactive” throughout. In addition, the Potency result in [7], in assay [8], in [9], in assay [10], in [11] and in assay [12] was “inactive” in each case. For the same molecule, the Potency result in assay [18] and in [16] was “inactive” in each case.

On to `Cc1cc(OC(=O)N(C)C)nn1C(=O)N(C)C`, for which the Potency entry in assay [1], in [2], in [3], in assay [4], in assay [5] and in assay [6] was “inactive” each time. For the same molecule, the Potency result in assay [7], in [8], in assay [9], in assay [10], in assay [11] and in [12] was “inactive” throughout. Further, the Potency entry in [13], in assay [18], in assay [14] and in [17] was “inactive” in each case.
